Where “and” joins values, the source holds several entries; their conditions need not be identical. Equal values may be shown once. The campaign covered roughly 5,700 compounds. About 85 (1%) were called active. No stated cut-off is given here; in the data, active means p53-positive nuclei above about 36% (passing the limit was not always enough); inactive means the rest. The list comes from a sample in which actives are over-represented; it also holds similar structures and randomly drawn compounds. Some structures have more than one record in an assay (separate samples or runs), and their calls can disagree.
Key:
[1] = p53 stabilisation in HPV-positive human cells, imaging, p53-positive nuclei imaging, 24 h, 48 h (AID 1508601); conditions: 24/48 h
[2] = molecular target: Cellular tumor antigen p53 (Homo sapiens) (UniProt P04637); assay: as above; conditions: 24/48 h, stronger effect = higher value
[3] = measured here: cell number at 24 h, Library stock concentration: 10 mM
[4] = measured here: cell number at 48 h, Library stock concentration: 10 mM
[5] = Library stock concentration: 10 mM
[6] = measured here: p53 positive nuclei at 24 h, Library stock concentration: 10 mM
[7] = measured here: cell number at 24 h, concentration not given here
[8] = measured here: cell number at 48 h, concentration not given here
[9] = measured here: p53 positive nuclei at 24 h, concentration not given here

Sequence of Cellular tumor antigen p53 (Homo sapiens) (P04637 whole entry, looked up): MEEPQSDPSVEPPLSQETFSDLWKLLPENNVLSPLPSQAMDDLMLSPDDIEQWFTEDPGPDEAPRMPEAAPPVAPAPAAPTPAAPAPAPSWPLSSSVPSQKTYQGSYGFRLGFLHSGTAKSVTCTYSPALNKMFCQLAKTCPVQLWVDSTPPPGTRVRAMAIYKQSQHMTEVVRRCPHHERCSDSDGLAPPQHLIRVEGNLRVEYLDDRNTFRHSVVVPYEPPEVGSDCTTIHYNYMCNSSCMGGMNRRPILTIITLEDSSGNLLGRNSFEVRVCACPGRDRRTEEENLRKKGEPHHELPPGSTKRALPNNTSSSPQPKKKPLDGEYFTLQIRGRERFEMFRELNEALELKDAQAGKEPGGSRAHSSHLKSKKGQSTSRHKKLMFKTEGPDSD

Structure (SMILES): CC1=C(O)C(=O)C=C2C1=CC=C1[C@@]2(C)CC[C@@]2(C)C3C[C@](C)(C(=O)O)CC[C@]3(C)CC[C@]12C (some centres undefined)
- nuclei count, normalised ([1]; measured here: cell number at 24 h, Library stock concentration: 46 uM): 117%
- nuclei count, normalised ([1]; measured here: cell number at 24 h, Library stock concentration: 278 uM): 114%
- nuclei count, normalised ([1]; measured here: cell number at 24 h, Library stock concentration: 1.67 mM): 57.4%
- nuclei count, normalised [1, 3]: 47.5%
- nuclei count, normalised ([1]; measured here: cell number at 48 h, Library stock concentration: 46 uM): 112%
- nuclei count, normalised ([1]; measured here: cell number at 48 h, Library stock concentration: 278 uM): 104%
- nuclei count, normalised ([1]; measured here: cell number at 48 h, Library stock concentration: 1.67 mM): 48.7%
- nuclei count, normalised [1, 4]: 31.9%
- p53-positive nuclei, normalised ([2]; Library stock concentration: 46 uM): 0.197% (inactive)
- p53-positive nuclei, normalised ([2]; Library stock concentration: 278 uM): 0.188% (inactive)
- p53-positive nuclei, normalised ([2]; Library stock concentration: 1.67 mM): 8.51% (inactive)
- p53-positive nuclei, normalised [2, 5]: 26.6% (inactive)
- p53-positive nuclei, normalised ([2]; measured here: p53 positive nuclei at 24 h, Library stock concentration: 46 uM): -0.0305%
- p53-positive nuclei, normalised ([2]; measured here: p53 positive nuclei at 24 h, Library stock concentration: 278 uM): -0.0276%
- p53-positive nuclei, normalised ([2]; measured here: p53 positive nuclei at 24 h, Library stock concentration: 1.67 mM): 9.81%
- p53-positive nuclei, normalised [2, 6]: 29.3%

Structure (SMILES): CC1=C(O)C(=O)C=C2C1=CC=C1[C@@]2(C)CC[C@@]2(C)[C@@H]3C[C@](C)(C(=O)O)CC[C@]3(C)CC[C@]12C
- nuclei count, normalised [1, 7]: 88.7% and 27%
- nuclei count, normalised [1, 8]: 109% and 15.7%
- p53-positive nuclei, normalised ([2]; concentration not given here): 0.0329% (inactive) and 96.6% (active)
- p53-positive nuclei, normalised [2, 9]: 0.225% and 93.4%

Structure (SMILES): CC1=C(O)C(=O)C=C2C1=CC=C1[C@@]2(C)CCC2(C)C3C[C@](C)(C(=O)O)CC[C@]3(C)CC[C@]12C (some centres undefined)
- nuclei count, normalised ([1]; measured here: cell number at 24 h, Library stock concentration: 80 uM): 94.9%
- nuclei count, normalised ([1]; measured here: cell number at 24 h, Library stock concentration: 400 uM): 109%
- nuclei count, normalised ([1]; measured here: cell number at 24 h, Library stock concentration: 2 mM): 92%
- nuclei count, normalised [1, 3]: 46.3%
- nuclei count, normalised ([1]; measured here: cell number at 48 h, Library stock concentration: 80 uM): 95.5%
- nuclei count, normalised ([1]; measured here: cell number at 48 h, Library stock concentration: 400 uM): 109%
- nuclei count, normalised ([1]; measured here: cell number at 48 h, Library stock concentration: 2 mM): 91.7%
- nuclei count, normalised [1, 4]: 28.8%
- p53-positive nuclei, normalised ([2]; Library stock concentration: 80 uM): 0.0324% (inactive)
- p53-positive nuclei, normalised ([2]; Library stock concentration: 400 uM): 0.159% (inactive)
- p53-positive nuclei, normalised ([2]; Library stock concentration: 2 mM): 0.635% (inactive)
- p53-positive nuclei, normalised [2, 5]: 9.53% (inactive)
- p53-positive nuclei, normalised ([2]; measured here: p53 positive nuclei at 24 h, Library stock concentration: 80 uM): 0.113%
- p53-positive nuclei, normalised ([2]; measured here: p53 positive nuclei at 24 h, Library stock concentration: 400 uM): 0.398%
- p53-positive nuclei, normalised ([2]; measured here: p53 positive nuclei at 24 h, Library stock concentration: 2 mM): 0.116%
- p53-positive nuclei, normalised [2, 6]: 10.2%

Structure (SMILES): CCCCCCCCCCCC[N+](C)(C)CCOc1ccccc1
- nuclei count, normalised ([1]; measured here: cell number at 24 h, Library stock concentration: 3.33 mM): 115%
- nuclei count, normalised ([1]; measured here: cell number at 48 h, Library stock concentration: 3.33 mM): 110%
- p53-positive nuclei, normalised ([2]; Library stock concentration: 3.33 mM): -0.174% (inactive)
- p53-positive nuclei, normalised ([2]; measured here: p53 positive nuclei at 24 h, Library stock concentration: 3.33 mM): -0.284%

Structure (SMILES): CCCCC/C=C\C/C=C\C/C=C\C/C=C\CCCCOC(CO)CO
- nuclei count, normalised [1, 7]: 104%
- nuclei count, normalised [1, 8]: 111%
- p53-positive nuclei, normalised ([2]; concentration not given here): 0.099% (inactive)
- p53-positive nuclei, normalised [2, 9]: 0.34%
